The results in this text go back to paper PMC5515408, “Sequence-specific DNA binding by MYC/MAX to low-affinity non-E-box motifs”.

Over roughly 4,500 sequences, “log2 normalized fluorescence” has its median near -0.34; the highest 2% begin near 3.3. This excerpt belongs to a sample that is enriched for the highest values.

Sequence of MAX:MAX (p21) (P61244 other isoform, or with tags, fused parts or gaps): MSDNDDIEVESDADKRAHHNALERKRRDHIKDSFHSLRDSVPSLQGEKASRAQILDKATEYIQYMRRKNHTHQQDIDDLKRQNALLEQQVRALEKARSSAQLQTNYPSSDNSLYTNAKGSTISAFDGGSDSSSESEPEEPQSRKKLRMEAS

The target of this experiment is MAX:MAX (p21) (human, UniProt P61244-2 1-151). Nature of the experiment: protein-binding microarray (anti-MAX antibody); PBM: 15 mM Tris-HCl pH 7.5, 100 mM KCl, 0.075% NP40, 7.5 mM beta-mercaptoethanol, 375 ng/ul BSA, 8 ng/ul poly(dA-dT):(dA-dT), 550 ng complex, 60 min, room tempe; high values mean tight binding. Conditions: protein: recombinant; tags: 6xHis; chain copies: 2; label: 3' end of printed strand (linker) attached to glass slide; dsDNA, one strand shown. A digest of the protocol:
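Binding is reported as log2 normalized fluorescence. Recombinant His-tagged human MYC:MAX or MAX:MAX dimers expressed in E. coli (550 ng) were incubated with a custom Agilent glass array for 60 min at room temperature in Tris-KCl buffer, pH 7.5, containing NP40, BSA and poly(dA-dT) competitor. The array carried ~5000 unique 12-nt sequences, each spotted in triplicate and made double-stranded by primer extension, and bound protein was detected with anti-MAX and secondary antibodies and scanned at 543 nm.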
Take “CCGGCTCCCACCTGGTATTAATAGCTAAGATTACTATATCGACG”: the binding signal was 2.61 log2 normalized fluorescence.

As to “CCGGCTGATCACGTGTATTAATAGCTAAGATTACTATATCGACG”, the binding signal is 3.48 log2 normalized fluorescence.

Regarding “CCGGCTGACACGTGGTTTTAATAGCTAAGATTACTATATCGACG”, the binding signal is 3.37 log2 normalized fluorescence.

For “CCGGCGCTCACGTGGTATTAATAGCTAAGATTACTATATCGACG”, the binding signal is 3.34 log2 normalized fluorescence.

As for “CCGGCTGAGACGCCGTATTAATAGCTAAGATTACTATATCGACG”, the binding signal was -0.749 log2 normalized fluorescence.

In the case of “CCGGCTGACTAATGGTATTAATAGCTAAGATTACTATATCGACG”, the binding signal is -0.355 log2 normalized fluorescence.

On to “CCGGCTGATGGTCTGTATTAATAGCTAAGATTACTATATCGACG”, for which the binding signal was 0.348 log2 normalized fluorescence.

Regarding “CCGGCTGACATGTGGCCTTAATAGCTAAGATTACTATATCGACG”, the binding signal was 2.99 log2 normalized fluorescence.

On to “CCGGCAGGCACGTGGTATTAATAGCTAAGATTACTATATCGACG”, for which the binding signal was 3.21 log2 normalized fluorescence.

With “CCGGCTCACACGTTTTATTAATAGCTAAGATTACTATATCGACG”, the binding signal was 3.25 log2 normalized fluorescence.

For the sequence “CCGGCTGAGCACAAGTATTAATAGCTAAGATTACTATATCGACG”, the binding signal is 0.993 log2 normalized fluorescence.

For “CCGGCAGACACGTGATATTAATAGCTAAGATTACTATATCGACG”, the binding signal was 3.29 log2 normalized fluorescence.

As for “CCGGCAGACACTTTGTATTAATAGCTAAGATTACTATATCGACG”, the binding signal was 0.324 log2 normalized fluorescence.

Regarding “CCGGCTTACATGTGGAATTAATAGCTAAGATTACTATATCGACG”, the binding signal was 3.25 log2 normalized fluorescence.

For “CCGGCCTACACGTGGTGTTAATAGCTAAGATTACTATATCGACG”, the binding signal was 3.19 log2 normalized fluorescence.

Consider “CCGGCTGACACGCGGTATTAATAGCTAAGATTACTATATCGACG”, for which the binding signal is 3.1 log2 normalized fluorescence.

Regarding “CCGGCTGACACGTGTACTTAATAGCTAAGATTACTATATCGACG”, the binding signal was 3.15 log2 normalized fluorescence.

As to “CCGGCTGCCACGAGGAATTAATAGCTAAGATTACTATATCGACG”, the binding signal was 3.34 log2 normalized fluorescence.

As for “CCGGCTCACACGTGGTATTAATAGCTAAGATTACTATATCGACG”, the binding signal is 3.33 log2 normalized fluorescence.

For the sequence “CCGGCTGAAGAGAGGTATTAATAGCTAAGATTACTATATCGACG”, the binding signal is -0.631 log2 normalized fluorescence.

As to “CCGGCTCGGACGTGGTATTAATAGCTAAGATTACTATATCGACG”, the binding signal is 1.17 log2 normalized fluorescence.

Take “CCGGCTGACATCCCGTATTAATAGCTAAGATTACTATATCGACG”: the binding signal is 0.192 log2 normalized fluorescence.

Consider “CCGGCTGAGGTGGTGTATTAATAGCTAAGATTACTATATCGACG”, for which the binding signal is -0.0636 log2 normalized fluorescence.

Consider “CCGGCTCACACGTGTTATTAATAGCTAAGATTACTATATCGACG”, for which the binding signal is 3.29 log2 normalized fluorescence.

With “CCGGCTGACACGTGGGTTTAATAGCTAAGATTACTATATCGACG”, the binding signal is 3.39 log2 normalized fluorescence.

As to “CCGGCTGACACGTGTCTTTAATAGCTAAGATTACTATATCGACG”, the binding signal is 3.41 log2 normalized fluorescence.

On to “CCGGCCGACACGTCGTATTAATAGCTAAGATTACTATATCGACG”, for which the binding signal was 2.07 log2 normalized fluorescence.

With “CCGGCTGAGGCCATGTATTAATAGCTAAGATTACTATATCGACG”, the binding signal was 0.0723 log2 normalized fluorescence.

For “CCGGCTCACACGTGGGCTTAATAGCTAAGATTACTATATCGACG”, the binding signal is 3.27 log2 normalized fluorescence.

Regarding “CCGGCTGACTCACTGTATTAATAGCTAAGATTACTATATCGACG”, the binding signal was -0.209 log2 normalized fluorescence.

Turning to “CCGGCTTACACGTGCTATTAATAGCTAAGATTACTATATCGACG”, the binding signal was 3.57 log2 normalized fluorescence.

For the sequence “CCGGCTGGCACGAGGTTTTAATAGCTAAGATTACTATATCGACG”, the binding signal was 3.28 log2 normalized fluorescence.

For the sequence “CCGGCTGAAGAACCGTATTAATAGCTAAGATTACTATATCGACG”, the binding signal is -0.66 log2 normalized fluorescence.

In the case of “CCGGCTGAGGACATGTATTAATAGCTAAGATTACTATATCGACG”, the binding signal is 0.549 log2 normalized fluorescence.

In the case of “CCGGCTGAAGGCACGTATTAATAGCTAAGATTACTATATCGACG”, the binding signal is 0.169 log2 normalized fluorescence.

Turning to “CCGGCTGAGGGTTCGTATTAATAGCTAAGATTACTATATCGACG”, the binding signal is -0.732 log2 normalized fluorescence.

On to “CCGGCTGATTACGTGTATTAATAGCTAAGATTACTATATCGACG”, for which the binding signal is 0.238 log2 normalized fluorescence.

“CCGGCTGAAACTTGGTATTAATAGCTAAGATTACTATATCGACG”: the binding signal was -0.705 log2 normalized fluorescence.

On to “CCGGCTGTCACGTGGAATTAATAGCTAAGATTACTATATCGACG”, for which the binding signal was 3.19 log2 normalized fluorescence.

With “CCGGCTGACACGTGTGATTAATAGCTAAGATTACTATATCGACG”, the binding signal is 3.24 log2 normalized fluorescence.

In the case of “CCGGCGTCCACGTGGTATTAATAGCTAAGATTACTATATCGACG”, the binding signal is 3.64 log2 normalized fluorescence.

For the sequence “CCGGCCGACATGTGGTATTAATAGCTAAGATTACTATATCGACG”, the binding signal was 3.18 log2 normalized fluorescence.

“CCGGCCGACACATGGTTTTAATAGCTAAGATTACTATATCGACG”: the binding signal is 3.32 log2 normalized fluorescence.

On to “CCGGCTGAGCAGGAGTATTAATAGCTAAGATTACTATATCGACG”, for which the binding signal is -0.201 log2 normalized fluorescence.

“CCGGCCGACACGTGGGCTTAATAGCTAAGATTACTATATCGACG”: the binding signal is 3.29 log2 normalized fluorescence.

On to “CCGGCTGATTGCGAGTATTAATAGCTAAGATTACTATATCGACG”, for which the binding signal was -0.512 log2 normalized fluorescence.

With “CCGGCTGACCCAGTGTATTAATAGCTAAGATTACTATATCGACG”, the binding signal was -0.0826 log2 normalized fluorescence.

“CCGGCTGAGGAGGCGTATTAATAGCTAAGATTACTATATCGACG”: the binding signal is -0.734 log2 normalized fluorescence.

As to “CCGGCTGATGCCGCGTATTAATAGCTAAGATTACTATATCGACG”, the binding signal was 0.00246 log2 normalized fluorescence.

For “CCGGCTGAGGGTGCGTATTAATAGCTAAGATTACTATATCGACG”, the binding signal was 0.326 log2 normalized fluorescence.

Turning to “CCGGCTGACACGTGTAATTAATAGCTAAGATTACTATATCGACG”, the binding signal is 3.24 log2 normalized fluorescence.

“CCGGCCGACACGTGGAATTAATAGCTAAGATTACTATATCGACG”: the binding signal was 3.32 log2 normalized fluorescence.

In the case of “CCGGCTGACCGCGCGTATTAATAGCTAAGATTACTATATCGACG”, the binding signal is 1.24 log2 normalized fluorescence.

Turning to “CCGGCTGAGGCGGCGTATTAATAGCTAAGATTACTATATCGACG”, the binding signal was -0.641 log2 normalized fluorescence.
